Where a name gives a salt, the structure may show the parent alone.
System: MDA-MB-468
Experiment: phospho-S6 immunofluorescence (DAPI-normalised), per-plate z-score; higher = higher phospho-S6 signal (less pathway suppression)
Details: 24 h
Procedure: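 GPCR-targeted compound library (MedChemExpress HY-L006) tested on MDA-MB-468 PTEN-null TNBC cells in 384-well plates at 0.1, 1 or 10 uM, combined with vehicle, GDC0941 450 nM or lapatinib 1 uM, for 24 h. Phospho-S6 (S240/244) immunofluorescence normalised to DAPI and expressed as a per-plate z-score; values are the mean of biological triplicates.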

Compound	phospho-S6 immunofluorescence (z-score) (co-treatment: GDC0941 450 nM)	phospho-S6 immunofluorescence (z-score) (co-treatment: lapatinib 1 uM)	phospho-S6 immunofluorescence (z-score) (co-treatment: vehicle)
Cn1cc(C(=O)[C@@H]2CCc3[nH]cnc3C2)c2ccccc21 [Ramosetron (Hydrochloride)] (compound 10 µM)	-1.27	0	-0.92
Cc1nc2n(c(=O)c1CCN1CCC(c3noc4cc(F)ccc34)CC1)CCCC2O (stereo not given) [Paliperidone] (compound 10 µM)	0.37	0.36	0.5
NCCc1c[nH]cn1 [Histamine (phosphate)] (compound 10 µM)	-0.41	-0.13	0.1
CNC(=C[N+](=O)[O-])NCCSCc1csc(CN(C)C)n1 [Nizatidine] (compound 10 µM)	-1.38	0.52	1.38
CC(CCc1ccccc1)NCC(O)c1ccc(O)c(C(N)=O)c1 (stereo not given) [Labetalol (hydrochloride)] (compound 10 µM)	0.84	-0.16	0.83
Clc1cccc(Cl)c1NC1=NCCN1 [Clonidine (hydrochloride)] (compound 10 µM)	0.37	0.75	1.03
CNC[C@H](O)c1ccc(O)c(O)c1 [L-Epinephrine (Bitartrate)] (compound 10 µM)	0.93	2.5	-0.23
Cc1ccccc1N1CCN(CCc2nnc3n2CCCC3)CC1 [Dapiprazole (hydrochloride)] (compound 10 µM)	0.31	-0.49	-0.32
CC(C)[C@H](NC(=O)[C@H](CCCN=C(N)N)NC(=O)[C@@H](N)CC(=O)O)C(=O)N[C@@H](Cc1ccc(O)cc1)C(=O)N[C@H](C(=O)N[C@@H](Cc1cnc[nH]1)C(=O)N1CCC[C@H]1C(=O)N[C@@H](Cc1ccccc1)C(=O)O)C(C)C [Angiotensin II 5-valine] (compound 10 µM)	1.16	0.49	0.07
CN(C)CC1CCOC1(c1ccccc1)c1ccccc1 (stereo not given) [AVex-73 hydrochloride] (compound 10 µM)	-0.82	-1.17	0.2
COC(=O)CCc1ccc(OCC(O)CNC(C)C)cc1 (stereo not given) [Esmolol (hydrochloride)] (compound 10 µM)	1.52	0.09	-0.19
CC(C)NCC(O)c1ccc(NS(C)(=O)=O)cc1 (stereo not given) [Sotalol (hydrochloride)] (compound 10 µM)	1.31	1.24	0.37
C=CCN1CCc2c(cc(O)c(O)c2Cl)C(c2ccccc2)C1 (stereo not given) (compound 10 µM)	-0.13	1.66	1.76
CC(C)[C@H](N=C(NS(=O)(=O)c1ccc(Cl)cc1)N1C[C@H](c2ccccc2)C(c2ccc(Cl)cc2)=N1)C(N)=O (compound 10 µM)	-2.11	-0.39	0.1
CCCCC(C)(O)C/C=C/[C@H]1[C@H](O)CC(=O)[C@@H]1CCCCCCC(=O)OC (mixture of isomers) [Misoprostol] (compound 10 µM)	0.36	0.67	1.59
CCCc1nc(C(C)(C)O)c(C(=O)OCc2oc(=O)oc2C)n1Cc1ccc(-c2ccccc2-c2nnn[nH]2)cc1 [Olmesartan (medoxomil)] (compound 10 µM)	-0.4	-0.27	-0.03
CCOC(=O)N[C@@H]1CC[C@@H]2[C@@H](C1)C[C@H]1C(=O)O[C@H](C)[C@H]1[C@H]2/C=C/c1ccc(-c2cccc(F)c2)cn1 [Vorapaxar] (compound 10 µM)	-5.92	-11.6	-9.84
O=C(c1ccc(F)cc1)C1CCN(CCn2c(=O)[nH]c3ccccc3c2=O)CC1 [Ketanserin (tartrate)] (compound 10 µM)	0.46	-0.54	0.68
C[N+](C)(C)CCOC(N)=O [Carbamoylcholine (chloride)] (compound 10 µM)	0.06	0.02	0.87
c1ccc2c(c1)N=C(N1CCNCC1)c1ccccc1N2 [DREADD agonist 21] (compound 10 µM)	-0.11	-1.74	-0.53
NC(=O)CC[C@H](N)C(=O)O [L-Glutamine] (compound 10 µM)	-0.23	-0.64	-0.12
CN1CCN(CCc2ccc(Cl)c(Cl)c2)CC1 [BD1063 (dhydrochloride)] (compound 10 µM)	0.51	-1.56	-0.49
Nc1nc2c(cnn2CCc2ccccc2)c2nc(-c3ccco3)nn12 (compound 10 µM)	-0.2	1.51	3.1
Cc1cccn2c(=O)c(-c3nnn[nH]3)cnc12 [Pemirolast (potassium)] (compound 10 µM)	-0.3	-0.65	-1.33
CC(=O)Oc1cc2c(s1)CCN(C(C(=O)C1CC1)c1ccccc1F)C2 (stereo not given) [Prasugrel] (compound 10 µM)	-1.29	1.92	-0.48

From the supplement of paper PMC7411640
